# Measurements published in PubChem BioAssay AID624331 (National Center for Advancing Translational Sciences (NCATS), 2012).
# Inconclusive results are not listed. The source made the active and inactive calls. Calls come from the whole dose curve; as a rule, active = well fitted activation curve with a large enough effect; inconclusive = small, poorly fitted or top-dose-only effect; inactive = no such curve, though single readings can be large or run the other way.
# Assay: qHTS assay for re-activators of p53 using a Luc reporter: Hit Validation with no p53 Expressed; for activity change, positive = activation: 0% is about no effect
# Conditions: p53-null cells, luciferase reporter counter-screen; series mostly up to 46.1 µM; activity change, positive = activation: at the top concentration
# Procedure, shortened: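 Without p53 expression, cells (1000/well, Opti-MEM + 10% FBS) were exposed 24 h at 37 deg C to compounds in a 1:5 series from 10 mM stock (top 46.1 µM in well). Luminescent signal read 10 min after Amplite addition; actives flag unspecific activation.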
# Potency is the fitted concentration of half-maximal effect.
Compound,"activity change, positive = activation",Potency
Cc1ccc(C(=O)c2cc([N+](=O)[O-])ccc2N2CCCCC2)cc1C,-48.2% (inactive),–
COC(=O)c1c(C)[nH]c(C(=O)/C=C/c2ccccc2)c1C,1.34% (inactive),–
O=C(COc1ccccc1[N+](=O)[O-])N/N=C/c1cccc(OC(=O)c2ccc3c(c2)OCO3)c1,-0.202% (inactive),–
O=C(CSc1nnc(-c2ccc(F)cc2)c2ccccc12)Nc1ccccc1,-15.3% (inactive),–
COc1ccc2oc(-c3cccc(NC(=O)CSc4ccc(Cl)cc4)c3)nc2c1,46.1% (inactive),–
CCOc1ccc(S(=O)(=O)c2c(C(=O)c3ccc(C)cc3)cnc3cc4c(cc23)OCCO4)cc1,-4.04% (inactive),–
COCc1[nH]nc2c1C(c1cccc(OC)c1)C(C#N)=C(N)O2 (centres undefined),-20.5% (inactive),–
Cc1ccnc(NC(=O)/C=C/c2cccs2)c1,-14.7% (inactive),–
Cc1ccc(OC(=O)c2cccc(S(=O)(=O)N3CCCC3)c2)c(-n2nc3ccccc3n2)c1,15.2% (inactive),–
Cc1ccc(S(=O)(=O)CNC(=O)c2ccccc2)cc1,-19.2% (inactive),–
CCc1ccc2[nH]c(=O)c(CN(CCN3CCCC3)C(=O)NC3CCCCC3)cc2c1,-34.5% (inactive),–
COc1ccc(N2CCN(C(=O)COC(=O)c3ccc(OC(F)F)cc3)CC2)cc1,16.1% (inactive),–
Nc1c(C(=O)CSc2nc3ccccc3o2)c(=O)[nH]c(=O)n1C1CC1,-8.39% (inactive),–
CCn1c(=N)n(CCOc2ccc(OC)cc2)c2ccccc21,9.06% (inactive),–
Cc1ccc(NC(=O)c2ccc3nc[nH]c3c2)cc1C,9.85% (inactive),–
Cc1cccc(-n2c(O)c(C=Nc3ccccc3N)c(=O)[nH]c2=O)c1,62.1% (inactive),–
Cc1cccc(C)c1Nc1c(-c2ccccn2)nc2ccccn12,-50% (inactive),–
FC(F)(F)c1nnc2c(Sc3ccccn3)nc3ccccc3n12,66.9% (inactive),–
C(=N\Nc1nc2ccccc2s1)/c1ccc2c(c1)OCO2,9.11% (inactive),–
COc1cc(N=c2c([N+](=O)[O-])nn(-c3ccc4c(c3)OCCO4)n2O)cc(OC)c1,65.3% (inactive),–

Compound,"activity change, positive = activation",Potency
Clc1cccc(Cl)c1CSc1nnc2ccccn12,-2.02% (inactive),–
Oc1ccccc1-c1cc(-c2ccc3c(c2)OCCO3)n[nH]1,30.1% (inactive),–
CCc1ccc2c(CN(CC)Cc3nc4ccccc4c(=O)[nH]3)cc(=O)oc2c1,39.4% (inactive),–
O=C(/C=C/Nc1ccccc1F)c1cccs1,40.9% (inactive),–
O=C(NNc1c2ccccc2nc2ccccc12)c1ccc(O)cc1,9.35% (inactive),–
COc1ccc(S(=O)(=O)NC2CC(C)(C)NC(C)(C)C2)c2ccccc12,9.79% (inactive),–
O=C(N/N=C\c1cc(Cl)ccc1O)c1ccc(S(=O)(=O)N2CCCCC2)cc1,-22.2% (inactive),–
COc1ccc(-n2c(C)cc(C(=O)COc3ccc(C)nc3[N+](=O)[O-])c2C)cc1,-28.6% (inactive),–
COc1ccccc1/C=C/C(=O)Nc1ccc2c(c1)CCC2,–,2.91 µM (active)
Cc1ccccc1OCC(=O)Nc1cccc2nsnc12,37.9% (inactive),–
COc1ccccc1C(=O)CSc1nccn1C,68.7% (inactive),–
CC(=O)N1CCC(C(=O)Nc2ccc(S(=O)(=O)NCCc3ccccc3)cc2)CC1,-14.8% (inactive),–
COc1ccccc1OCCn1nnc2ccccc21,48.1% (inactive),–
CSCCC(NC(=O)c1ccc(Cl)cc1Cl)C(=O)N1CC(C)OC(C)C1 (centres undefined),-16.4% (inactive),–
CCOc1ccc(-n2c(SCc3nc(-c4cccs4)no3)nnc2-c2ccncc2)cc1,-28.2% (inactive),–
COc1ccc(NC(=S)NC(=NS(=O)(=O)c2ccc(Cl)cc2)c2ccccc2)cc1,42.3% (inactive),–
COc1cccc(/C=N/NC(=O)CCc2n[nH]c(=O)[nH]c2=O)c1O,-13.8% (inactive),–
O=C(NCc1ccco1)c1noc2c1CCCC2,3.62% (inactive),–
O=C1/C(=C/c2ccco2)SC(=S)N1CCC(=O)N1CCCCC1CCO (centres undefined),149% (inactive),–
